# Test results: PubChem BioAssay
# Calls of active or inactive are those of the source.
# Experiments:
# [1] = test system: Human papillomavirus type 1a protein E7 (residues 44-93); experiment: small molecules binding HPV E7 44-93 – biochemical, small-molecule microarray, residues 44-93, 635 nm fluorescence, primary screen (AID 1108); conditions: fluorescence 635 nm, higher = more signal;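 also: E7 fragment applied at 1 µg/mL in TBST for 1 h at 4 C; score combines spot fluorescence with its signal to noise ratio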
# [2] = hepatitis C replication reporter changes, two-sided – Huh7 cells, luciferase reporter, HCV replication inhibitor project, primary screen (AID 1109); conditions: Huh7 HCV replicon luciferase reporter, 48 h; higher = more signal;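 also: huh7 hepatoma cells harbouring a luciferase neomycin HCV replicon reporter; luciferase luminescence as measure of HCV replicon replication; test concentration not given here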
# [3] = target: Left-right determination factor 2 (Homo sapiens) (UniProt O00292); experiment: small molecules binding LEFTY2 protein – biochemical, small-molecule microarray, 635 nm fluorescence scan, primary screen (AID 1110); conditions: higher = more signal
# [4] = target: Calmodulin-1 (Homo sapiens) (UniProt P0DP23); experiment: small molecules binding calmodulin-1 with EGTA – biochemical, small-molecule microarray, Cy5-labelled CALM1, profiling panel (AID 1111); conditions: Cy5-CALM1 binding fluorescence, higher = more signal;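 also: labelled calmodulin applied in Tris saline Tween buffer holding calcium plus EGTA and DTT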
# [5] = target: Calmodulin-1 (Homo sapiens) (UniProt P0DP23); experiment: small molecules binding Ca-loaded calmodulin-1 – biochemical, small-molecule microarray, Cy5-labelled CALM1, plus calcium, artefact control for SMM control-protein annotation, profiling panel (AID 1112); conditions: Cy5-CALM1 binding fluorescence, higher = more signal;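 also: score merges spot fluorescence with signal to noise from triplicate slides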
# [6] = probe aWnt5a binding to arrayed compounds – biochemical, biotinylated probe, 635/667 nm fluorescence, primary screen (AID 1113); conditions: small-molecule microarray, higher = more signal;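 also: score merges 667 nm fluorescence intensity with signal-to-noise per printed feature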
# [7] = probe aShh binding to arrayed compounds – biochemical, biotinylated probe, 635/667 nm fluorescence, primary screen (AID 1114); conditions: small-molecule microarray, higher = more signal;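 also: probe is biotin-labelled aShh protein from a stem cell growth factor screen; measures binding of labelled protein to compounds printed on the slide; score merges feature fluorescence at 667 nm with signal-to-noise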
# [8] = probe aNog binding to arrayed compounds – biochemical, biotinylated probe, 635/667 nm fluorescence, primary screen (AID 1115); conditions: small-molecule microarray, higher = more signal;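 also: probe is biotinylated aNog protein used at 0.15 µg/mL for 1 h at 4 C; z-score combines 667 nm fluorescence of each spot with its signal to noise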
# [9] = target: Torsin-1A-interacting protein 1 (Homo sapiens) (UniProt Q5JTV8); experiment: compound microarray binding of lysate hLAP1 – cell lysate, small-molecule microarray, COS7 lysate, 635/667 nm fluorescence, primary screen (AID 1116); conditions: 635 nm fluorescence, higher = more signal
# [10] = target: Alpha-bungarotoxin (Bungarus multicinctus) (UniProt P60615); experiment: compounds binding labelled alpha-BTX control protein – biochemical, small-molecule microarray, Alexa647 label, 635/667 nm fluorescence, artefact control for SMM control protein annotation, profiling panel (AID 1117); conditions: alpha-BTX-A647 binding fluorescence, higher = more signal
# Albumin (Bos taurus) = Albumin (Bos taurus) (UniProt P02769); experiment: compounds binding labelled BSA control protein – biochemical, small-molecule microarray, Alexa647 label, 635/667 nm fluorescence, artefact control for SMM control protein annotation, profiling panel (AID 1118); conditions: BSA-A647 binding, fluorescence 635 nm, higher = more signal;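 also: score merges 667 nm emission intensity and signal-to-noise per printed compound spot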
# [11] = probe aXIP binding to arrayed compounds – biochemical, NeuroSMM set, 635/667 nm fluorescence, primary screen (AID 1119); conditions: small-molecule microarray, higher = more signal, called active from +8 up or from −8 down;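 also: probe is the protein aXip251-270 applied at 1 µg/mL to compound-printed slides; binding of probe to printed compounds measured as 667 nm fluorescence plus signal to noise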
# [12] = probe aNOTCH3 binding on compound microarray – biochemical, small-molecule microarray, 635/667 nm fluorescence, primary screen (AID 1120); conditions: higher = more signal;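 also: probe is a biotin-tagged antibody raised against NOTCH3 rather than NOTCH3 protein; score merges spot fluorescence near 667 nm with spot signal to noise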
# [13] = probe aNOTCH2 binding on compound microarray – biochemical, small-molecule microarray, 635/667 nm fluorescence, primary screen (AID 1121); conditions: higher = more signal;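 also: score merges feature fluorescence read at 667 nm with its signal to noise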
# [14] = target: Carbonic anhydrase 2 (Homo sapiens) (UniProt P00918); experiment: compounds binding carbonic anhydrase 2 – biochemical, small-molecule microarray, Alexa647-labelled CAII, profiling panel (AID 1122); conditions: CAII-A647 binding fluorescence, higher = more signal
# [15] = COS7 lysate on small-molecule microarray, probe aHis, 635 nm (AID 1123); conditions: COS7 cell lysate, fluorescence, higher = more signal;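 also: z-score combines 667nm fluorescence intensity with signal-to-noise per printed compound spot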
# [16] = probe aLAP1 signal on lysate-treated microarray – cell lysate, small-molecule microarray, COS7 lysate, primary screen (AID 1124); conditions: probe aLAP1, fluorescence, higher = more signal;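 also: lysate comes from COS7 cells expressing LAP1 and is applied at 0.3 µg/mL; score merges spot fluorescence near 667 nm with signal-to-noise over triplicate slides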
# Sam68 (KHDRBS1) = experiment: compounds binding KHDRBS1 protein – biochemical, small-molecule microarray, 635 nm fluorescence, primary screen (AID 1125); conditions: higher = more signal;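 also: score merges 667 nm channel intensity with signal to noise over triplicate slides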
# [17] = test system: Chordin-like protein 2 (CHRDL2); experiment: compounds binding chordin-like 2 – biochemical, small-molecule microarray, 635 nm fluorescence, primary screen (AID 1126); conditions: fluorescence 635 nm, higher = more signal;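 also: printed compound slides probed with Chrdl2 protein at 4 µg/mL for 1 h at 4 C; score merges 667 nm emission intensity with signal to noise over three replicate slides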
# [18] = target: Concanavalin-A (Canavalia ensiformis) (UniProt P02866); experiment: compounds binding concanavalin A lectin – biochemical, small-molecule microarray, Alexa647 label, 635 nm, artefact control for SMM control protein annotation, primary screen (AID 1127); conditions: ConA-A647 binding fluorescence, higher = more signal;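 also: z combines 667 nm emission intensity with signal-to-noise across three replicate slides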
# Chain of Concanavalin-A (Canavalia ensiformis) (P02866 whole entry, looked up): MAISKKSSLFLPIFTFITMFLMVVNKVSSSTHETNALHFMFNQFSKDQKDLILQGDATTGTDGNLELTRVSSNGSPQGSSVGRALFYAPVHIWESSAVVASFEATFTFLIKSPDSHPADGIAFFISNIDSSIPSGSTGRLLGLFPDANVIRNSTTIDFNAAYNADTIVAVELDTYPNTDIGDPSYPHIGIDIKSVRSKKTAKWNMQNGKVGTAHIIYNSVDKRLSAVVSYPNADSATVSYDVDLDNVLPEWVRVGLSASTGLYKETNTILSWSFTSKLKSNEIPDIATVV
# Chain of Alpha-bungarotoxin (Bungarus multicinctus) (P60615 whole entry, looked up): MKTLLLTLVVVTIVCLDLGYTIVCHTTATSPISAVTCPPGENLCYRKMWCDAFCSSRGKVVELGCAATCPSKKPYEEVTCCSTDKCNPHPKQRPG
# Chain of Left-right determination factor 2 (Homo sapiens) (O00292 whole entry, looked up): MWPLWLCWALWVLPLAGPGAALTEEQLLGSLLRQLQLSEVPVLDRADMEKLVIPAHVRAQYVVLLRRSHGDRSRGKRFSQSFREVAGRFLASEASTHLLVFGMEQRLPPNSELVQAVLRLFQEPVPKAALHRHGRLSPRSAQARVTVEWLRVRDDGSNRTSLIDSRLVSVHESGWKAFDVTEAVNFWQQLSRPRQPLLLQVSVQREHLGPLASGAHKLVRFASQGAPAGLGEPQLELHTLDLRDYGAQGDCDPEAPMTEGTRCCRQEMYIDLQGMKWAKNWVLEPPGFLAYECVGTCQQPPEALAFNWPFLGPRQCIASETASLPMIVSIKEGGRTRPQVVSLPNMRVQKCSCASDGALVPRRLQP
# Chain of Albumin (Bos taurus) (P02769 whole entry, looked up): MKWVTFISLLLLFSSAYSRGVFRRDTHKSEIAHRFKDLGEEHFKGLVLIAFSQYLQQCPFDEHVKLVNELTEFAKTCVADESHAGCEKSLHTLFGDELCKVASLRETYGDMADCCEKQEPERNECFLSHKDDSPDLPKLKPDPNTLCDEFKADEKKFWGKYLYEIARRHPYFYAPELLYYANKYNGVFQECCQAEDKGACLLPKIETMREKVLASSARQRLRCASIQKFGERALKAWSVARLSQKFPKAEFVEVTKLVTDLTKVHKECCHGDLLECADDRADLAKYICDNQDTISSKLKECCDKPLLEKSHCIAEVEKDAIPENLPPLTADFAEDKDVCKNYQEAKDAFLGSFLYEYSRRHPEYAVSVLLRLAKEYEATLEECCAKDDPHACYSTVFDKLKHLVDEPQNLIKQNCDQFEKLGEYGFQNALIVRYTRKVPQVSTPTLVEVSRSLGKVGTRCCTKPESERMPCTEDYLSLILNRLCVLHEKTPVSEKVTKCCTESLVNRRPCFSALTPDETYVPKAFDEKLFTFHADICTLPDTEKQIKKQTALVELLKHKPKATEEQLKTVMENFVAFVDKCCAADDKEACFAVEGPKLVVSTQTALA
# Chain of Torsin-1A-interacting protein 1 (Homo sapiens) (Q5JTV8 whole entry, looked up): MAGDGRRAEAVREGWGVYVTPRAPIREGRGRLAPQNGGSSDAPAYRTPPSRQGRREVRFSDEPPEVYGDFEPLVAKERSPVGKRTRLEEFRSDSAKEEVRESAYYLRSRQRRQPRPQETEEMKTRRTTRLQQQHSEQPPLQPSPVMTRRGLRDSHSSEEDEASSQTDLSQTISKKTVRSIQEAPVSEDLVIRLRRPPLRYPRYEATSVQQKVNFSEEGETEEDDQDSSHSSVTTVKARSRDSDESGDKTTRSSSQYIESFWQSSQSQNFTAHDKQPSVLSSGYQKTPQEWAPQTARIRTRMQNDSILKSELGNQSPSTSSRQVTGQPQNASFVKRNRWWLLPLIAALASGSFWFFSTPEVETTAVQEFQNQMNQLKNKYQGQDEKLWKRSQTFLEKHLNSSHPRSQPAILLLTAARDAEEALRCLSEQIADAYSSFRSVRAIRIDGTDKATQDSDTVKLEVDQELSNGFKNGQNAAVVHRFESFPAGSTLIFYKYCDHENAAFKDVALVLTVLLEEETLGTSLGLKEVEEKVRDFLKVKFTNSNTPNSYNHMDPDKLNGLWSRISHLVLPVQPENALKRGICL
SMILES,composite z-score [1],z-score [2],composite z-score [3],composite z-score [4],composite z-score [5],composite z-score [6],composite z-score [7],composite z-score [8],composite z-score [9],composite z-score [10],composite z-score (Albumin (Bos taurus)),composite Z-score [11],composite z-score [12],composite z-score [13],composite z-score [14],composite z-score [15],composite z-score [16],composite z-score (Sam68 (KHDRBS1)),composite z-score [17],composite z-score [18]
CC(=O)OC[C@H]1O[C@H](CCON=C(C)CCC(=O)OC[C@H]2O[C@H](C#Cc3ccccc3)C=C[C@@H]2Oc2ccc(C)cc2)C=C[C@@H]1OC(C)=O,-0.187,-0.0572,0.977,-0.367,-0.5,-0.131,-0.138,-0.423,0.245,1.24,0.208,0.131 (inactive),0.0322,-0.204,-0.085,0.1,0.448,0.287,0.401,0.194
CCCC[C@@H]1C[C@H]1[C@@H](NS(=O)(=O)c1cccc2cccnc12)c1ccc(-c2ccccc2)cc1,0.97,-0.122,-0.732,0.691,1.23,0.138,-0.01,1.31,0.0258,0.231,0.41,-0.325 (inactive),0.106,-0.0817,0.529,0.92,-0.222,-0.0217,-1,0.119
CO[C@H]1O[C@H](CO)[C@@H](OC(=O)Nc2ccc(C#N)cc2)[C@H](OC(=O)c2cc3ccccc3[nH]2)[C@H]1OC(=O)c1cc2ccccc2[nH]1,1.33,-2.2,0.339,2.07,0.299,-0.206,-0.0769,0.569,2.09,2.63,0.904,1.79 (inactive),0.078,-0.0211,0.627,2.41,1.5,1.31,0.451,1.13
COC(=O)C1=C(C)[C@@H](O)[C@@H](C)[C@H](c2c(OC)c(OC)c(C)c(OC)c2OC)O1,-0.685,-0.566,0.494,-0.628,-0.787,-0.171,-0.0011,-0.135,0.272,0.138,0.529,-0.461 (inactive),-0.0615,-0.14,0.298,0.206,-0.064,-0.441,0.336,0.484
COCCOC(=O)N1C(=O)[C@@]2(c3ccccc31)[C@H](C(N)=O)[C@H]1C(=O)O[C@H](c3ccccc3)[C@H](c3ccccc3)N1[C@@H]2c1ccccc1OCCO,1.32,-2.2,0.565,2.3,0.668,-0.0118,-0.0035,0.162,4.3,2.62,0.834,0.839 (inactive),0.198,0.0959,0.749,2.02,1.06,1.3,0.522,1.15
CCOC(=O)C1=CCC(c2cc3ccccc3[nH]2)NC1 (stereo not given),-0.192,-0.312,0.208,-0.219,0.19,0.0438,0.204,0.562,0.97,0.864,0.653,0.0894 (inactive),0.173,0.069,0.63,1.7,0.944,0.689,0.215,-0.668
O=C1[C@H]2[C@H]3[C@H](O)[C@H](O)CC(=NO[C@@H]4O[C@H](CO)[C@@H](O)[C@H](O)[C@H]4O)[C@@H]3CC[C@H]2C(=O)N1Cc1ccccc1,0.33,0.506,0.792,-0.225,-1.24,-0.136,0.225,-0.433,0.392,-0.187,-0.0679,0.0769 (inactive),0.0744,-0.0623,-0.568,-0.658,0.0054,0.64,-0.293,-0.664
C[N+](C)(C)CCCCCCNC(=O)[C@@H]1C[C@@H]2C(=O)N3CCC[C@H]3C(=O)N2[C@@H]1c1cccc(OCCO)c1,1.34,1.41,0.385,0.233,-1.07,-0.197,0.905,-0.238,-0.24,-0.0576,-0.45,0.372 (inactive),-0.182,-0.205,0.581,1.56,0.338,0.927,0.954,0.743
C=C(CCCC)C(=O)CC[C@@H](OC(C)=O)c1cccc(OCCO)c1,-0.701,-4.56,0.333,-0.602,-1.28,-0.12,-0.0227,-0.0381,2.13,-0.0603,-0.528,0.0491 (inactive),-0.0933,-0.193,0.767,-0.022,0.953,-0.106,0.582,0.259
C#C[C@@H]1Oc2ccccc2S(=O)(=O)N2CCC[C@H]12,-0.638,0.206,0.273,-0.593,-0.867,0.0391,0.0893,0.186,0.237,-0.302,-0.13,0.235 (inactive),-0.063,-0.185,0.256,-1.2,-0.34,-1.29,0.424,-0.512
CCOC(=O)[C@H](Cc1ccccc1)NC(=O)CCC1CC(OC(=O)NCc2ccc3c(c2)OCO3)CC2(CCCC(COC(=O)NCc3cccc(C(F)(F)F)c3)O2)O1 (stereo not given in full),0.547,-1.21,0.48,0.214,-0.286,-0.0792,0.108,0.205,0.251,0.0294,-0.0075,-0.944 (inactive),0.0224,-0.123,-0.106,0.287,-0.0375,0.843,0.393,0.546
